Experimental data from the supplement of paper PMC10849652.
Targets with a hit are over-represented here; the source holds about 7,900 in all. About 0.6% of all pairs of compound and target were hits.

Key:
Test in all cases: log2 fold change, soluble protein after heating vs DMSO (PISA); higher = thermal stabilisation; K562 cells, 10 uM, 30 min; active = over 0.2 and 3.5 SD of the protein, either way, in both replicates (recomputed)
[1] = compound: CC[C@@H]1C(=O)N(C)c2cnc(Nc3ccc(C(=O)NC4CCN(C)CC4)cc3OC)nc2N1C1CCCC1
Method in brief: (§1)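 K562 cells at 2×10^6 cells/mL were treated for 30 min with 10 μM compound, and aliquots were heated for 3 min over 48°C-58°C before pooling. Extraction used PBS with 0.5% NP-40 at 4°C, and soluble protein was the supernatant after 21,000xg for 90 min, measured by TMTpro 16plex LC-MS/MS with channel sums equalised. Thermal stability values, relative to control samples and from duplicates, are log2 fold changes.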

volasertib = compound: CC[C@@H]1C(=O)N(C)c2cnc(Nc3ccc(C(=O)N[C@H]4CC[C@H](N5CCN(CC6CC6)CC5)CC4)cc3OC)nc2N1C(C)C [volasertib]
Method in brief: as §1

[2] = compound: CC[C@H](C)N1C=C(C2=C(C=C(C=C21)C3=CN=C(C=C3)N4CCNCC4)C(=O)NCC5=C(C=C(NC5=O)C)C)C
Method in brief: as §1

epoxomicin = compound: CC[C@H](C)[C@@H](C(=O)N[C@@H]([C@@H](C)O)C(=O)N[C@@H](CC(C)C)C(=O)[C@]1(CO1)C)NC(=O)[C@H]([C@@H](C)CC)N(C)C(=O)C [epoxomicin]
Method in brief: as §1

[3] = compound: CCn1c(C(=O)N(C2CC2)C2CC2)cc2c3c(ncn3C)c(Nc3cc(C)n(C)n3)nc21
Method in brief: as §1

[4] = compound: CCn1cc(-c2ccnc3[nH]c(-c4cccc(CN(C)C)c4)cc23)c(-c2ccc(NC(=O)N(C)C)cc2)n1
Method in brief: as §1

[5] = compound: CN(C)CC(=O)Nc1ccc2[nH]c(=O)c3ccccc3c2c1
Method in brief: as §1

rosiglitazone = compound: CN(CCOC1=CC=C(C=C1)C[C@H]2C(=O)NC(=O)S2)C3=CC=CC=N3 (racemic) [rosiglitazone]
Method in brief: as §1

[6] = compound: CN1C2=C(C3=C1C(=O)N(N=C3)CC4=CC(=CC=C4)N)SC(=C2)S(=O)C
Method in brief: as §1

[7] = compound: CN1CCC(CNc2ccc3ncc(-c4cccc(OC(F)(F)F)c4)n3n2)CC1
Method in brief: as §1

Measured: log2 fold change

CNDP2 (UniProt Q96KP4)
Chain of UniProt Q96KP4 (Q96KP4 whole entry, looked up): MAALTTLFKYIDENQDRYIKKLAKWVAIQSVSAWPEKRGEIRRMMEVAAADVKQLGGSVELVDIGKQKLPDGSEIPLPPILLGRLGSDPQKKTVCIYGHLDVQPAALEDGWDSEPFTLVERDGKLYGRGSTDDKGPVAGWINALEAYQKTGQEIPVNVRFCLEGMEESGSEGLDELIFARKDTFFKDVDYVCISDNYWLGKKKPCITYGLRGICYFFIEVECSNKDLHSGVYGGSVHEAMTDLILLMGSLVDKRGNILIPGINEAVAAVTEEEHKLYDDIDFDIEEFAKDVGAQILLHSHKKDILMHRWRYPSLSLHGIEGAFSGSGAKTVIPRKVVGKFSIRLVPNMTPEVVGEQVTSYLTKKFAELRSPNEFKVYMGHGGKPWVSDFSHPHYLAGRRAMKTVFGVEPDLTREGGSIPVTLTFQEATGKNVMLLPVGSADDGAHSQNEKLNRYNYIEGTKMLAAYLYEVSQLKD
inactive: [1] -0.037 | volasertib 0.014 | [2] -0.003 | epoxomicin -0.012 | [3] 0.014 | [4] -0.1 | [5] -0.002 | rosiglitazone 0.016 | [6] -0.103 | [7] -0.149

C4orf33 (UniProt Q8N1A6)
inactive: [1] 0.044 | volasertib 0.066 | [2] 0.007 | epoxomicin -0.084 | [3] -0.034 | [4] -0.062 | [5] -0.007 | rosiglitazone 0.155 | [6] 0.009 | [7] -0.027

CALCOCO2 isoform 4 (UniProt Q13137)
Chain of UniProt Q13137 (Q13137 whole entry, looked up): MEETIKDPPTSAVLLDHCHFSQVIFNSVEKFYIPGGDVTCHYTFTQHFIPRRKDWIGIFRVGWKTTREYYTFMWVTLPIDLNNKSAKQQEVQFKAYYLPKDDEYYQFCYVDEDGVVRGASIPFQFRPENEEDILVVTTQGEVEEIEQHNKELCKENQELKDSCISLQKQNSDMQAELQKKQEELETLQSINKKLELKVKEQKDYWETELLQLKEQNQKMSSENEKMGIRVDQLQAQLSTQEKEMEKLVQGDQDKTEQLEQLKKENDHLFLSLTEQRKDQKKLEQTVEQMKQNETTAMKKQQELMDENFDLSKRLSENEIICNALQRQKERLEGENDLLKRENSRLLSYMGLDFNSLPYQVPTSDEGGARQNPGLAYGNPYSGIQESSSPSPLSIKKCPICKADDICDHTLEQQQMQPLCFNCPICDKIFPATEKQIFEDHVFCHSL
inactive: [2] -0.024 | epoxomicin 0.035 | [3] 0.089 | [4] 0.059 | [5] 0.01 | rosiglitazone 0 | [6] 0.055 | [7] -0.149
active: [1] -0.634 | volasertib -0.471

CS (UniProt O75390)
Chain of UniProt O75390 (O75390 whole entry, looked up): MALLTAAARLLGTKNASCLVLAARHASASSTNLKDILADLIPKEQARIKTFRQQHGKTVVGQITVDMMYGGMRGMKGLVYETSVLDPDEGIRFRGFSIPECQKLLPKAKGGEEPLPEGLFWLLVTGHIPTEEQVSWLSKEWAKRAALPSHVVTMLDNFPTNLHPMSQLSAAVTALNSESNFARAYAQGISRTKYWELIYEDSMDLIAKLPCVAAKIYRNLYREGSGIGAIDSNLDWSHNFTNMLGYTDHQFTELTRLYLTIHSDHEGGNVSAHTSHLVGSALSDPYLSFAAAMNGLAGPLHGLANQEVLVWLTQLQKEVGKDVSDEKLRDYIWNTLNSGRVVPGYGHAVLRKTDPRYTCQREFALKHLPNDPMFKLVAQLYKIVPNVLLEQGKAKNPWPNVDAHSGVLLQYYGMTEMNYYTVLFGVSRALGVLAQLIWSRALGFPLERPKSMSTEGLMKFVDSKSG
inactive: [1] 0.04 | volasertib 0.158 | [2] 0.027 | epoxomicin 0.01 | [3] 0.032 | [4] -0.059 | [5] 0.032 | rosiglitazone 0.083 | [6] -0.088
active: [7] -0.222

CTBS (UniProt Q01459)
active: [1] -0.494 | volasertib -0.376 | [7] -0.44
inactive: [2] -0.074 | epoxomicin 0.033 | [3] 0.007 | [4] 0.069 | [5] 0.013 | rosiglitazone -0.058 | [6] 0.045

CKS1B (UniProt P61024)
inactive: [1] -0.028 | volasertib 0.068 | [2] 0.094 | epoxomicin 0.014 | [3] 0.025 | [4] 0.041 | [5] -0.024 | rosiglitazone -0.002 | [6] 0.022 | [7] -0.006

CLPTM1L (UniProt Q96KA5)
Chain of UniProt Q96KA5 (Q96KA5 whole entry, looked up): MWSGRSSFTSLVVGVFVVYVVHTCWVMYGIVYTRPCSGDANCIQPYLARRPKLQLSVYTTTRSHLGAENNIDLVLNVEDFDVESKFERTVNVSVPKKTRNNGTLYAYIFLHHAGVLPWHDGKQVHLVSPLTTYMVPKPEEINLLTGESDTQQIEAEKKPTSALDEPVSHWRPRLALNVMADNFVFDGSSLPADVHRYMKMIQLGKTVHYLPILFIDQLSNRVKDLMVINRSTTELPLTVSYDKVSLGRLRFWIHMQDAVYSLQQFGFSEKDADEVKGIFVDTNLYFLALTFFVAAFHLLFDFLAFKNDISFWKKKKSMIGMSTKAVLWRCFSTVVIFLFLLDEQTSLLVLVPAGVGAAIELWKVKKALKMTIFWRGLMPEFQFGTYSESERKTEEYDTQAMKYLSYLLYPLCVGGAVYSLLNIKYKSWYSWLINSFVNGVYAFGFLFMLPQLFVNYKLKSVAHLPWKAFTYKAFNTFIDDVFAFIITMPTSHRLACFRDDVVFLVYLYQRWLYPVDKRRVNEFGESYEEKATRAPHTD
inactive: [1] -0.067 | volasertib -0.185 | [2] 0.005 | epoxomicin 0.013 | [3] 0.009 | [4] -0.051 | [5] 0.023 | rosiglitazone 0.054 | [6] -0.023 | [7] -0.188

CCAR2 isoform 2 (UniProt Q8N163)
active: volasertib -0.343
inactive: [1] -0.08 | [2] 0.031 | epoxomicin -0.018 | [3] -0.057 | [4] -0.025 | [5] 0.044 | rosiglitazone 0.047 | [6] 0.003 | [7] -0.145

CDK5 (UniProt Q00535)
inactive: [1] -0.087 | [2] 0.095 | epoxomicin 0 | [3] 0.004 | [4] -0.039 | [5] 0.002 | rosiglitazone 0.041 | [6] -0.014 | [7] 0.025
active: volasertib -0.259

CCNK isoform 4 (UniProt O75909)
inactive: [1] 0.099 | volasertib 0.045 | [2] -0.018 | epoxomicin -0.254 | [3] 0.025 | [4] 0.129 | [5] -0.051 | rosiglitazone -0.038 | [6] 0.105 | [7] 0.032

CASP3 (UniProt P42574)
Chain of UniProt P42574 (P42574 whole entry, looked up): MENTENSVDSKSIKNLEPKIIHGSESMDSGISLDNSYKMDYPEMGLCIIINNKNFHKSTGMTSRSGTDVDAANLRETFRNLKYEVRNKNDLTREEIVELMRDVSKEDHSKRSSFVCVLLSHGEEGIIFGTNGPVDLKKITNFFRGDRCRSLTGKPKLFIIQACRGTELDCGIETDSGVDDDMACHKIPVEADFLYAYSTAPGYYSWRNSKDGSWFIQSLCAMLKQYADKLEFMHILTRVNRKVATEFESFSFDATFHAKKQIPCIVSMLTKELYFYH
inactive: [1] 0.012 | volasertib 0.014 | [2] -0.033 | [3] 0 | [4] 0.018 | [5] -0.021 | rosiglitazone 0.014 | [6] -0.097 | [7] 0.019
active: epoxomicin 0.273

CALB1 (UniProt P05937)
Chain of UniProt P05937 (P05937 whole entry, looked up): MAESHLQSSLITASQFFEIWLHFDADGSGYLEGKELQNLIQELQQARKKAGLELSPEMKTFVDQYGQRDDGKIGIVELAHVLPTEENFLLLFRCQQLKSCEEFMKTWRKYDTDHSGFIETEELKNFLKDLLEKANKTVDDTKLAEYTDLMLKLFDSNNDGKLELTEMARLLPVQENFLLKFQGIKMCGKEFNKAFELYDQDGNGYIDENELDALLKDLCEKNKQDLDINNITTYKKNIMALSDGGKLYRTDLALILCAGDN
active: [7] -0.282
inactive: [1] -0.123 | volasertib -0.092 | [2] -0.007 | epoxomicin 0.043 | [3] 0.003 | [4] 0.05 | [5] 0.016 | rosiglitazone 0.027 | [6] -0.039

COX15 (UniProt Q7KZN9)
inactive: [1] 0.057 | volasertib 0.023 | [2] -0.037 | epoxomicin -0.018 | [3] 0.05 | [4] 0.021 | [5] 0.006 | rosiglitazone 0.085 | [6] -0.044 | [7] -0.015

COX5A (UniProt P20674)
inactive: [1] 0.048 | volasertib -0.08 | [2] -0.081 | epoxomicin 0.234 | [3] -0.018 | [4] 0.072 | [5] -0.001 | rosiglitazone -0.042 | [6] -0.063 | [7] 0.269

CEMIP2 (UniProt Q9UHN6)
Chain of UniProt Q9UHN6 (Q9UHN6 whole entry, looked up): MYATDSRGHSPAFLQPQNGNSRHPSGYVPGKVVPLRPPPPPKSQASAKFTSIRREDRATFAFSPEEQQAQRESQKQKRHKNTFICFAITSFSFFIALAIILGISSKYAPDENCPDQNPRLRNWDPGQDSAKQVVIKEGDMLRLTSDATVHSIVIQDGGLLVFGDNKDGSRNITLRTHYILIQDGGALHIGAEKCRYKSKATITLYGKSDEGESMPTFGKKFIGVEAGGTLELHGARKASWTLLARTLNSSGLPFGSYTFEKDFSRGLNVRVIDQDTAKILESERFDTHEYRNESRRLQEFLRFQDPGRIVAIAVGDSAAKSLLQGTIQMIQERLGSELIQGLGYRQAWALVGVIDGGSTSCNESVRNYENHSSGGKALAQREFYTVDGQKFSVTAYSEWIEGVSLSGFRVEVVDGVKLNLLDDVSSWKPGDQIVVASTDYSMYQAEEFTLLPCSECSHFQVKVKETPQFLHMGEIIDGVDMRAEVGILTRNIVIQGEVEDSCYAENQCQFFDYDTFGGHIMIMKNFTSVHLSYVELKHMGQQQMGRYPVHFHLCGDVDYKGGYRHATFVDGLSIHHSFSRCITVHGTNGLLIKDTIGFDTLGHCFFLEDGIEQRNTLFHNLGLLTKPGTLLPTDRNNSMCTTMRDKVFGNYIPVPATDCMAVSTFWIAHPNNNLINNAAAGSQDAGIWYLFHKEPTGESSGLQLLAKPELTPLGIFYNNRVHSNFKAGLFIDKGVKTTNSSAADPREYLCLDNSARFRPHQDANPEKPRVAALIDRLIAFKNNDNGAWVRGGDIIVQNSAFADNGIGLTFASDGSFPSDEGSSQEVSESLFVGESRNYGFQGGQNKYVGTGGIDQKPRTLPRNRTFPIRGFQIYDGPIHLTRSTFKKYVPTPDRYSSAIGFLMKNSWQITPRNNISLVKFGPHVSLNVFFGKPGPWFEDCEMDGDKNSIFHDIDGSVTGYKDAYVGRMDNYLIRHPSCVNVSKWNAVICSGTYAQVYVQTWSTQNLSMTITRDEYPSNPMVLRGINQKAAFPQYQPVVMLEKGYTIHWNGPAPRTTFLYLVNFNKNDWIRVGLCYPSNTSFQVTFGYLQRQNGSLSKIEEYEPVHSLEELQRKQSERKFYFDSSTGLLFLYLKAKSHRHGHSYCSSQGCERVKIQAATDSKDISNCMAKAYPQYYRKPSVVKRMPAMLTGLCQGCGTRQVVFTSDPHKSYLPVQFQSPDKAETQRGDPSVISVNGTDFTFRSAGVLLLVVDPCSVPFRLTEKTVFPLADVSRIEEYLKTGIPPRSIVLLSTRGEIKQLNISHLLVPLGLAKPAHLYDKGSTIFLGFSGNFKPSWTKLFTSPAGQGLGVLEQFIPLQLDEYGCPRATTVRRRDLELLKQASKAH
inactive: [1] -0.209 | volasertib -0.364 | [2] -0.142 | epoxomicin 0.058 | [3] -0.184 | [4] -0.088 | [5] -0.049 | rosiglitazone 0.003 | [6] 0.032 | [7] 0.123

CA8 (UniProt P35219)
Chain of UniProt P35219 (P35219 whole entry, looked up): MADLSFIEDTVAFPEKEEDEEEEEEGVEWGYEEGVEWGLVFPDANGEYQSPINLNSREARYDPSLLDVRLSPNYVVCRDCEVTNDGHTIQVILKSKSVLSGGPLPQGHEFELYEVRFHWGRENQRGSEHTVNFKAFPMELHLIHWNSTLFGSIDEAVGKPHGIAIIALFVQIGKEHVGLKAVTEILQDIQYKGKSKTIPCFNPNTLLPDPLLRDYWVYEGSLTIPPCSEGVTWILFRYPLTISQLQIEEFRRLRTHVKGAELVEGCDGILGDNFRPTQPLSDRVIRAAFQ
active: volasertib -0.329
inactive: [1] -0.055 | [2] 0.038 | epoxomicin 0.01 | [3] -0.035 | [4] -0.093 | [5] -0.002 | rosiglitazone 0.044 | [6] -0.099 | [7] -0.127

COMT (UniProt P21964)
inactive: [1] 0.013 | volasertib 0.073 | [2] 0.01 | epoxomicin -0.023 | [3] -0.021 | [4] -0.01 | [5] 0.005 | rosiglitazone 0.039 | [6] -0.11 | [7] 0.142

CASP2 (UniProt P42575)
inactive: [1] 0.058 | volasertib 0.112 | [2] 0.078 | epoxomicin 0.024 | [3] -0.016 | [4] -0.153 | [5] 0.031 | rosiglitazone 0.072 | [6] 0.008 | [7] -0.08

CNOT2 (UniProt Q9NZN8)
inactive: [1] -0.035 | volasertib -0.168 | [2] 0.021 | epoxomicin -0.034 | [3] -0.05 | [4] 0.085 | [5] 0.015 | rosiglitazone 0.007 | [6] 0.062 | [7] -0.027

CIT isoform 4 (UniProt O14578)
inactive: [1] 0.068 | volasertib -0.225 | [2] 0.134 | epoxomicin 0.017 | [3] -0.041 | [4] -0.033 | [5] -0.037 | rosiglitazone 0.057 | [6] 0 | [7] -0.033

CLCN3 (UniProt P51790)
Chain of UniProt P51790 (P51790 whole entry, looked up): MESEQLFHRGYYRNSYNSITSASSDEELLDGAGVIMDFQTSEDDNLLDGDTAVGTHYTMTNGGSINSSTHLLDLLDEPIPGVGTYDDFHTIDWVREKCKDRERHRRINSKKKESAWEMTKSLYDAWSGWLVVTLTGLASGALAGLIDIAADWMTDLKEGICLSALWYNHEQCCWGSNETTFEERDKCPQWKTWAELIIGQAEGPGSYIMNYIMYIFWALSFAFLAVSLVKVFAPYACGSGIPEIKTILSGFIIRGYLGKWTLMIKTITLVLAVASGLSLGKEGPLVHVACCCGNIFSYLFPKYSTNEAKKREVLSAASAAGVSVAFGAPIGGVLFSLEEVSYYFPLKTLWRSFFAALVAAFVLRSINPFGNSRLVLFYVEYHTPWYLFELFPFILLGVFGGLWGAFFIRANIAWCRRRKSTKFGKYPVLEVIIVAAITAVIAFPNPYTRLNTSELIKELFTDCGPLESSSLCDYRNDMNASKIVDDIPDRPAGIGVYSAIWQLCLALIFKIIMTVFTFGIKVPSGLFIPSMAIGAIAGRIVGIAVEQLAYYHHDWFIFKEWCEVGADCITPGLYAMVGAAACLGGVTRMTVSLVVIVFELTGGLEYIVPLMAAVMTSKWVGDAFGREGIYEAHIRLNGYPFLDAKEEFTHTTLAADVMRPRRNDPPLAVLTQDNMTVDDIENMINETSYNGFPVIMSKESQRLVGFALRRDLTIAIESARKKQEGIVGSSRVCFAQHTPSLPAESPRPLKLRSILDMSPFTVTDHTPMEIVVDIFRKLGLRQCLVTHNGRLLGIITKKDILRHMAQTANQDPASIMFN
inactive: [1] 0.036 | volasertib -0.095 | [2] -0.037 | epoxomicin -0.015 | [3] 0.013 | [4] 0.065 | [5] 0.011 | rosiglitazone -0.018 | [6] -0.051 | [7] -0.213

CLCN3 isoform 2 (UniProt P51790)
inactive: [1] -0.047 | volasertib -0.113 | [2] 0.026 | epoxomicin 0.003 | [3] 0.018 | [4] -0.032 | [5] 0.024 | rosiglitazone 0.001 | [6] -0.028 | [7] -0.079

CAD (UniProt P27708)
active: [7] -0.458
inactive: [1] 0.006 | volasertib 0.009 | [2] 0.019 | epoxomicin 0.034 | [3] -0.169 | [4] -0.08 | [5] 0.022 | rosiglitazone 0.032 | [6] -0.028

CNTN4 (UniProt Q8IWV2)
inactive: [1] -0.016 | volasertib -0.14 | [2] -0.084 | epoxomicin 0.149 | [3] -0.208 | [4] -0.157 | [5] 0 | rosiglitazone -0.021 | [6] -0.077 | [7] -0.102

CDK5RAP1 (UniProt Q96SZ6)
active: [7] -0.254
inactive: [1] -0.119 | volasertib -0.064 | [2] 0.071 | epoxomicin 0.033 | [3] 0.001 | [4] -0.086 | [5] -0.006 | rosiglitazone 0.036 | [6] -0.074

CHAC2 (UniProt Q8WUX2)
active: [1] -0.343
inactive: volasertib -0.227 | [2] 0.035 | epoxomicin -0.025 | [3] 0.039 | [4] -0.03 | [5] 0.002 | rosiglitazone 0.028 | [6] -0.04 | [7] 0.041

CDK16 isoform 2 (UniProt Q00536)
inactive: [1] -0.049 | volasertib -0.316 | [2] -0.014 | epoxomicin 0.02 | [3] -0.113 | [4] 0.001 | [5] 0.041 | rosiglitazone 0.061 | [6] -0.074 | [7] 0.135

CPT2 (UniProt P23786)
inactive: [1] 0.235 | [2] -0.019 | epoxomicin 0.011 | [3] 0.109 | [4] 0.384 | [5] 0.088 | rosiglitazone 0.056 | [6] -0.136
active: volasertib 0.912 | [7] -0.613

CD55 isoform 7 (UniProt P08174)
inactive: [1] 0.172 | volasertib 0.096 | [2] -0.031 | epoxomicin 0.086 | [3] 0.02 | [4] -0.006 | [5] -0.042 | rosiglitazone -0.078 | [6] -0.005
active: [7] 0.228

CCDC59 (UniProt Q9P031)
inactive: [1] 0.065 | volasertib 0.186 | [2] -0.006 | epoxomicin -0.067 | [3] -0.013 | [4] 0.088 | [5] -0.08 | rosiglitazone -0.064 | [6] 0.394 | [7] 0.176
